Data from PubChem BioAssay.

Assay: osmotic lysis modulators in infected erythrocytes, primary screen, PSAC antagonist project, cell-based, P. falciparum Indochina, OD700, 3 h (AID 1156)
Details: higher = more signal, called active from +8 up or from −8 down

z-score, inactive:
COC(=O)c1c2oc(c1C(=O)OC)C(=O)N[C@H](Cc1ccccc1)Cn1nncc1C1(CCCCC1)NC(=O)N[C@H](CO)CC2 0.52
CCOC1=C2C(c3ccc(C)cc3)N(S(=O)(=O)c3ccc(C)cc3)CC2n2c(=O)n(-c3ccccc3)c(=O)n2C1 (stereo not given) 0.458
C[C@H]1C2[C@H](Cc3ccccc3)NC(=O)[C@]23C(=O)N[C@H](Cc2ccccc2)C(=O)N[C@H](Cc2ccccc2)C(=O)NC/C=C/CCC/C=C/C3[C@@H]2O[C@]12C (stereo not given in full) 0.601
Cc1ccc(S[C@]2(C(=O)NCCCN(C)C)CC(=O)N(C(C)C)[C@@H]2c2ccc(CO)cc2I)cc1 1.38
O=C1O[C@@H](c2ccccc2)[C@@H](c2ccccc2)N2[C@@H](c3ccc(O)cc3)[C@]3(C(=O)Nc4ccccc43)[C@@H](C(=O)N3CCCCCCC3)[C@H]12 -1.25
COc1ccc(C#Cc2ccc3c(c2)[C@]2(C(=O)N3)[C@H](C(=O)N3CCN(c4ncccn4)CC3)[C@H]3C(=O)O[C@H](c4ccccc4)[C@H](c4ccccc4)N3[C@@H]2c2ccc(O)cc2)cc1 0.474
COCCCNC(=O)[C@@]1(C)c2ccccc2C(=O)N(Cc2ccccc2)[C@H]1c1ccc(CO)cc1 2.67
C=CCC(OC(C)=O)[C@@H]1[C@@H](N(Cc2cc3ccccc3o2)C(=O)c2cccc3ccccc23)c2cc(OCCCO)ccc2N1C(=O)Cc1ccc(OC)cc1 (stereo not given in full) 1.66
CC1CC/C=C\[C@H]2OC34C=CCN(c5ccc6ccccc6c5)C(=O)[C@H]3N(CCCCCO)C(=O)[C@@H]4C2C(=O)O1 (stereo not given in full) -0.0324
CN(C)CCCC[C@@H]1NC(=O)[C@@H]2C[C@H](C(=O)NCCCCCN)[C@H](c3ccc(O)cc3)N2C1=O 0.494
CC(=O)n1cc(C(O)C2C=CC3C(=O)N(c4ccccc4)C(=O)C3N2Nc2ccc(C#N)cc2)c2ccccc21 (stereo not given) 0.566
COc1cc(NN2C(C(O)c3ccccc3)C=CC3C(=O)N(c4ccccc4)C(=O)C32)cc(OC)c1OC (stereo not given) 0.86
C/C=C/[C@H](CCn1cc([C@H](O)c2ccccc2)nn1)[Si](C)(C)c1ccc(OC)cc1 0.39
C=C(C(=O)CC[C@@H](OC(=O)c1cccnc1)c1ccc(CO)o1)C(C)C 0.375
C=CCC(OC(C)=O)[C@@H]1[C@@H](N(Cc2cc3ccccc3o2)C(=O)c2cccc3ccccc23)c2cc(OCCCO)ccc2N1C(=O)Cc1ccc2ccccc2c1 (stereo not given in full) -0.336
Cc1ccccc1/C=C/C=O -0.0758
[N-]=[N+]=NCc1ccccc1C[C@]1(C(=O)NCc2ccccc2)COC(c2ccc(OCCCO)cc2)=N1 4.42
COCCOC(=O)N1C(=O)[C@@]2(c3cc(C#CC4=CCCCC4)ccc31)[C@H](C(=O)N1CCN(c3ncccn3)CC1)[C@H]1C(=O)O[C@H](c3ccccc3)[C@H](c3ccccc3)N1[C@@H]2c1ccc(OCCO)cc1 0.251
COC(=O)C(CC#Cc1ccc2c(c1)[C@]1(C(=O)N2)[C@H](C(=O)N2CCCCCCC2)[C@H]2C(=O)O[C@H](c3ccccc3)[C@H](c3ccccc3)N2[C@@H]1c1ccccc1OCCO)C(=O)OC 0.573
NC(=O)[C@]1(Cc2ccccc2)N=C(c2ccc(OCCCO)cc2)O[C@@H]1c1ccccc1 0.531
CCCCN1CC=CC23O[C@@H]4C=CCCOC(=O)C4[C@H]2C(=O)N(CCCO)[C@@H]3C1=O (stereo not given in full) 0.224
C=CC[C@@]1(C(=O)OC)N=C(c2ccc(OCCCO)cc2)O[C@@H]1c1ccccc1CN=[N+]=[N-] -0.26
C=CC[C@@]1(C(N)=O)N=C(c2ccc(OCCCO)cc2)O[C@@H]1c1ccccc1N=[N+]=[N-] 4.04
Cc1ccc(N2C(=O)c3ccccc3[C@@H](C(=O)NCC(C)C)[C@@H]2c2ccc(CO)cc2)nc1 1.38
CN1C(=O)C2C=CC(C(O)c3ccc(Br)cc3)N(Nc3ccccc3)C2C1=O (stereo not given) 0.302
CCCC[C@@H]1C[C@H]1[C@@H](NC(=O)c1ccccc1)c1ccccc1 0.13
CN(C)CCCCCCNC(=O)[C@@H]1C[C@@H]2C(=O)NCC(=O)N2[C@@H]1c1cccc(OCCO)c1 2.28
COC(=O)c1c(CC[C@@H](CO)NC(=O)Nc2ncn[nH]2)oc(C(=O)Cc2ccccc2)c1C(=O)OC -0.641
COC(=O)[C@@]1(Cc2ccc(F)cc2)[C@H]2c3cc(C(=O)N4CCCC4)n(CCc4ccc(OC)c(Br)c4)c3C[C@H]2CN1C(=O)c1ccccc1 0.248
[N-]=[N+]=NCc1ccccc1[C@@H]1OC(c2ccc(OCCCO)cc2)=N[C@]1(Cc1ccccc1N=[N+]=[N-])C(N)=O 1.5
C#C[C@H](O[Si](C#CCCCCCC)(C(C)C)C(C)C)c1ccccc1 -0.177
CC(=O)NCCCC[C@@H]1NC(=O)[C@@H]2C[C@H](C(=O)NCc3ccc(F)cc3)[C@H](c3ccc(O)cc3)N2C1=O -1.64
CC(C)C[C@@H]1NC(=O)[C@@H]2C[C@H](C(=O)NCCCCN(C)C)[C@H](c3ccc(O)cc3)N2C1=O -0.689
COCCOC(=O)N1C(=O)[C@@]2(c3cc(C#Cc4ccc(OC)cc4)ccc31)[C@H](c1ccc(O)cc1)N1[C@H](c3ccccc3)[C@H](c3ccccc3)OC(=O)[C@H]1[C@@H]2C(=O)N1CCN(c2ncccn2)CC1 -0.969
CCOC(=O)C1=CC[C@@H](c2cccc(Cl)c2)N(S(=O)(=O)c2ccc(C)cc2)[C@H]1c1ccc(C#N)cc1 0.0178
